Here are results for 24 compounds from PubChem BioAssay (EPA / NIEHS).

The source made the active and inactive calls. How the source made its calls: active means hit-call score of the fitted dose curve at least 0.9, where 1 is the maximum; inactive means score below 0.9.

In experiment [1] the test system is TTR (gene 7276). Briefly: CCTE_GLTED_hTTR_0.125uM: CCTE's human Transthyretin (hTTR) Inhibition Assay, with 0.125uM TTR, Great Lakes Toxicology and Ecology Division (GLTED) Lab (AID 2284431).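 Further: hits lower the fluorescence signal relative to DMSO baseline.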 In a few lines: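 Fluorescence (380 ex, 475 em) reported the ANSA probe remaining bound to 0.125uM human transthyretin. Chemicals were incubated with the protein for 2 hours; activity was scored as loss of signal against DMSO negative control.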

A short description of experiment [2]: CCTE_Padilla_ZF_Score.General: CCTE's 144 Hour Post-fertilization zebrafish Assay Score for General Malformation, Padilla Lab (AID 2284411). The method in brief:
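Malformation, death and hatching were scored at 6 dpf by two blinded observers under a stereo microscope. Embryos were dosed singly from 6-8 hpf in sealed plates of 10% Hanks' at 26C and rinsed on 5 dpf; DMSO baseline.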

Experiment [3] in a line: CCTE_Padilla_ZF_Score.Position: CCTE's 144 Hour Post-fertilization zebrafish Assay Score for Position, Padilla Lab (AID 2284409). In a few lines:
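Wild-type zebrafish embryos (with chorions) exposed singly from 6–8 hpf in sealed wells of Hanks' solution at 26C, rinsed at 5 dpf. At 6 dpf, blinded assessors scored abnormal water-column position by brightfield stereomicroscopy, relative to DMSO.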

Experiment [4] can be described thus: CCTE_Padilla_ZF_Score.Living: CCTE's 144 Hour Post-fertilization zebrafish Assay Score for Viability, Padilla Lab (AID 2284410).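 Further: larval death at 6 dpf judged by absent heartbeat or coagulation.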 The procedure:
CCTE_Padilla_ZF_Phenotype_Score is a whole embryo, multiplexed assay using zebrafish ova exposed for 144 hours post fertilization on a 96-well plate.CCTE_Padilla_ZF_Score.Living is one of one assay component(s) measured or calculated from the CCTE_Padilla_ZF_Phenotype_Score assay. It is designed to make measurements of zebrafish development as detected with brightfield microscopy of developing zebrafish embryos.Data from the assay component CCTE_Padilla_ZF_Score.Living was analyzed into 1 assay endpoints. This assay endpoint, CCTE_Padilla_ZF_Score.Living, was analyzed in the positive analysis fitting direction relative to DMSO as the negative control and baseline of activity. Using a type of viability reporter, gain-of-signal activity can be used to understand changes in developmentals as they relate to the whole embryo. To generalize the intended target to other relatable targets, this assay endpoint is annotated to the zebrafish development intended target family, where the subfamily is embryonic mortality.
Zebrafish husbandry: Wild type adult zebrafish (Danio rerio; undefined outbred stock obtained from Aquatic Research Organisms, Hampton, NH, 03842) were housed in an AAALAC-approved animal facility at 28C with a 14:10 h light: dark cycle (lights on at 08:30 h). Adult fish (2-3 females per male; density = 15-20 adults per tank) were kept in one of several 9-liter (L) flow-through colony tanks (Aquaneering Inc., San Diego, CA). All adults in a colony tank were placed in a 2 L (static) breeding tank (Aquatic Habitats, Apopka, FL) one hour prior to light onset. Typically, adults from two to three colony tanks were mated on the same day. Two hours after light onset the adults were returned to the colony tank. […]

The nature of experiment [5]: CCTE_Padilla_ZF_Score.Tail: CCTE's 144 Hour Post-fertilization zebrafish Assay Score for Tail Malformation, Padilla Lab (AID 2284414). The method in brief:
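Tail malformations were scored at 6 dpf by two blinded assessors under a stereo microscope. Chorionated embryos had been exposed from 6-8 hpf in sealed wells of 10% Hanks' at 26 C, then rinsed free of chemical at 5 dpf.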

Experiment [6] in a line: CCTE_Padilla_ZF_Score.Blood_pooling: CCTE's 144 Hour Post-fertilization zebrafish Assay Score for Blood Pooling, Padilla Lab (AID 2284415). In a few lines: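 Blood pooling was scored at 6 dpf under a stereo microscope by two blinded assessors, fitted upward against DMSO. Single embryos were dosed at 6–8 hpf in 10% Hanks', kept sealed at 26C (14:10 h cycle) and rinsed at 5 dpf.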

Experiment [7] in a line: CCTE_Padilla_ZF_Score.Any: CCTE's 144 Hour Post-fertilization zebrafish Assay Score for Any Mortality or Malformation, Padilla Lab (AID 2284416). The method in brief: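 Wild-type zebrafish embryos with chorions, one per well in 10% Hanks' from 6–8 hpf, dosed in sealed plates at 26 C, 14:10 h light:dark; rinsed at 5 dpf; blinded scoring at 6 dpf for death or malformation, versus DMSO.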

Broadly, the AC50 is the concentration at which the activity in the assay is half-maximal. Turning to `CCCCC(CC)CCC(CC(C)C)OS(=O)(=O)O` (stereo not given), the concentration at half-maximal activity (AC50) in experiment [1] was 0.382 µM (active). Take `COCc1c(C(C)C)nc(C(C)C)c(/C=C/[C@@H](O)C[C@@H](O)CC(=O)O)c1-c1ccc(F)cc1`: the compound was called inactive in experiment [2]. In the case of `S=C(NC1CCCCC1)NC1CCCCC1`, the half-maximal activity concentration (AC50) in experiment [2] was 25.5 µM (active).

Regarding `COC(=O)c1c(C)cc(O)c(C)c1O`, in experiment [1], the AC50 is 1.29 µM (active).

`C#CC1(O)CC[C@H]2[C@@H]3CCC4=CCCC[C@@H]4[C@H]3CC[C@@]21C` (stereo not given in full): the AC50 in experiment [2] is 2.31 µM (active). Regarding `O=Nc1ccc(O)cc1`, the result in experiment [2] was inactive. The same measure, in the same setting: with `CCCCC(CC)COC(=O)c1ccccc1O` (stereo not given) the entry was “inactive”. Regarding `O=S1(=O)OC(c2ccc(O)cc2)(c2ccc(O)cc2)c2ccccc21`, the AC50 in experiment [1] is 3.34 µM (active). Turning to `FC(F)=C(F)OC(F)(F)C(F)(F)C(F)(F)F`, the compound was called inactive in experiment [3], in experiment [4], in experiment [2], in experiment [5], in experiment [6] and in experiment [7]. As to `CCOC(F)(F)C(F)(F)C(F)(F)C(F)(F)F`, the outcome in experiment [3], in experiment [4], in experiment [2], in experiment [5], in experiment [6] and in experiment [7] was inactive.

Take `CC=CC(F)(F)C(F)(F)C(F)(F)F`: the compound was called inactive in experiment [3], in experiment [4], in experiment [2], in experiment [5], in experiment [6] and in experiment [7]. As to `CC1=NN(c2cc(S(=O)(=O)O)ccc2Cl)C(=O)C1N=Nc1ccccc1` (stereo not given), in experiment [1], the half-maximal activity concentration (AC50) was 5.76 µM (active).

For `CCCCCCCC/C=C\CCCCCCCC(=O)O`, the half-maximal activity concentration (AC50) in experiment [1] was 3.32 µM (active).

As to `Oc1ccc(Cl)cc1Cc1cc(Cl)ccc1O`, the AC50 in experiment [1] was 0.129 µM (active).

For `c1ccc2c(c1)ccc1cc3c(ccc4ccccc43)cc12`, in experiment [2], the result was inactive.

Regarding `C=CCOCC(O)CCl` (stereo not given), the outcome in experiment [2] was inactive. On the same count and under the same terms, with `CCCCCCCCc1ccc(Nc2ccc(CCCCCCCC)cc2)cc1` the entry was “inactive”; with `CCCCCCCCCCCCCCCC[N+](C)(C)CC`, “inactive”. Take `CCCCC/C=C\C/C=C\CCCCCCCC(=O)OC`: the compound was called inactive in experiment [2]. Further, in experiment [1], the AC50 was 9.84 µM (active). Consider `CCCCCCCCCCCCCOP(=O)(O)O`, for which the AC50 in experiment [1] was 0.78 µM (active). Still for that read-out and setting: in the case of `CN(C)c1ccc(N=Nc2ccccc2C(=O)O)cc1` it was 8.96 µM (active); in that of `CCCCCCCCCCOS(=O)(=O)O`, 3.68 µM (active). Still for that read-out and setting: with `O=c1cc(-c2ccccc2)oc2ccccc12` the figure was 10.8 µM (active). Regarding `CCCCCCCCCCc1ccccc1`, the result in experiment [2] was inactive.
